According to PubChem BioAssay AID1159580 (chemical genetic matrix, 2015):
Where “and” joins values, the source holds several entries; their conditions need not be identical. Equal values may be shown once. Out of some 5,500 compounds screened, about 2,000 (36%) were called active. Roughly 18% stayed inconclusive and do not appear here. No stated cut-off is given here; in the data, active means normalized growth mostly below about 0.91 (no sharp cut-off); inconclusive means no clear call, values can overlap the other calls; inactive means mostly above about 0.92. This is one part of the list.

Experiment: chemical genetic growth profiling, strain panel (AID 1159580);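 further: tested at 20 µM; growth read once vehicle control cultures reached saturation at 30 °C; 1 = growth at the plate median or of vehicle wells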
Settings: S. cerevisiae deletion strains, growth OD

Measured: normalized growth

CCCC1O[C@@H]2CC3C4CCC5=CC(=O)C=CC5(C)C4[C@@H](O)CC3(C)[C@]2(C(=O)CO)O1 (stereo partly specified)
inactive: locus YAL013W, strain DEP1, stronger effect = lower value 1 | locus YAL021C, strain ccr4, stronger effect = lower value 1.01 | locus YAL026C, strain drs2, stronger effect = lower value 1.01 | locus YAL030W, strain snc1, stronger effect = lower value 1.01 | locus YBL061C, strain skt5, stronger effect = lower value 1 | locus YBR009C, strain hhf1, stronger effect = lower value 0.995 | locus YBR021W, strain FUR4, stronger effect = lower value 1 | locus YBR023C, strain chs3, stronger effect = lower value 1.02 | locus YBR171W, strain sec66, stronger effect = lower value 1.01 | locus YBR229C, strain ROT2, stronger effect = lower value 1 | locus YBR231C, strain swc5, stronger effect = lower value 1 | locus YBR279W, strain paf1, stronger effect = lower value 1.01 | locus YCL011C, strain gbp2, stronger effect = lower value 0.996 | locus YCL016C, strain dcc1, stronger effect = lower value 1.01 | locus YCL029C, strain bik1, stronger effect = lower value 1.01 | locus YCL069W, strain vba3, stronger effect = lower value 1.01 | locus YCR088W, strain abp1, stronger effect = lower value 1.01 | locus YDL005C, strain med2, stronger effect = lower value 0.985 | locus YDL035C, strain GPR1, stronger effect = lower value 0.994 | locus YDL040C, strain nat1, stronger effect = lower value 1.01 | locus YDL074C, strain BRE1, stronger effect = lower value 1 | locus YDL101C, strain DUN1, stronger effect = lower value 1.01 | locus YDL134C, strain PPH21, stronger effect = lower value 1 | locus YDL185W, strain tfp1, stronger effect = lower value 1.01 | locus YDL192W, strain arf1, stronger effect = lower value 1.02 | locus YDR001C, strain nth1, stronger effect = lower value 0.993 | locus YDR069C, strain doa4, stronger effect = lower value 1 | locus YDR101C, strain arx1, stronger effect = lower value 1.01 | locus YDR137W, strain rgp1, stronger effect = lower value 0.989 | locus YDR150W, strain NUM1, stronger effect = lower value 0.997 | locus YDR159W, strain sac3, stronger effect = lower value 0.972 | locus YDR162C, strain NBP2, stronger effect = lower value 1 | locus YDR195W, strain ref2 0.971 | locus YDR297W, strain sur2, stronger effect = lower value 1.01 | locus YDR318W, strain mcm21, stronger effect = lower value 1.03 | locus YDR334W, strain swr1, stronger effect = lower value 1.03 | locus YDR335W, strain msn5, stronger effect = lower value 1.01 | locus YDR388W, stronger effect = lower value 1.02 | locus YDR392W, strain spt3, stronger effect = lower value 1.04 | locus YDR502C, strain sam2, stronger effect = lower value 1.02 | locus YEL003W, strain gim4, stronger effect = lower value 1.02 | locus YEL037C, strain rad23, stronger effect = lower value 0.995 | locus YEL061C, strain CIN8 (second series), stronger effect = lower value 1.02 | locus YEL061C, strain CIN8, stronger effect = lower value 1 | locus YER015W, strain faa2, stronger effect = lower value 1.01 | locus YER016W, strain bim1, stronger effect = lower value 1 | locus YER110C, stronger effect = lower value 1.02 | locus YER111C, strain swi4, stronger effect = lower value 1.02 | locus YER155C, strain BEM2 (second series), stronger effect = lower value 1.05 | locus YER155C, strain BEM2, stronger effect = lower value 0.989 | locus YER167W, strain BCK2, stronger effect = lower value 1.01 | locus YFR010W, strain ubp6, stronger effect = lower value 0.987 | locus YGL078C, strain dbp3, stronger effect = lower value 1.01 | locus YGL086W, strain mad1, stronger effect = lower value 1 | locus YGL167C, strain pmr1, stronger effect = lower value 1.01 | locus YGL173C, strain kem1, stronger effect = lower value 1 | locus YGL227W, strain vid30, stronger effect = lower value 1 | locus YGL240W, strain doc1, stronger effect = lower value 0.982 | locus YGL248W, strain PDE1, stronger effect = lower value 1.01 | locus YGL253W, strain hxk2, stronger effect = lower value 1.02 | locus YGR078C, strain PAC10, stronger effect = lower value 0.986 | locus YGR135W, strain pre9, stronger effect = lower value 0.998 | locus YGR229C, strain SMI1, stronger effect = lower value 0.992 | locus YGR252W, strain gcn5, stronger effect = lower value 1.06 | locus YHR013C, strain ard1, stronger effect = lower value 1.03 | locus YHR027C, strain rpn1, stronger effect = lower value 1.01 | locus YHR030C, strain SLT2, stronger effect = lower value 1 and 1.02 | locus YHR079C, strain IRE1 (second series), stronger effect = lower value 1.01 | locus YHR079C, strain IRE1, stronger effect = lower value 1.01 | locus YHR094C, strain hxt1, stronger effect = lower value 1.02 | locus YHR129C, strain ARP1, stronger effect = lower value 1 | locus YHR142W, strain chs7, stronger effect = lower value 1.02 | locus YHR200W, strain rpn10, stronger effect = lower value 1.03 | locus YIL066C, strain RNR3, stronger effect = lower value 1.01 | locus YIL073C, strain SPO22, stronger effect = lower value 1.07 | locus YIL125W, strain kgd1, stronger effect = lower value 0.997 | locus YIR030C, strain dcg1, stronger effect = lower value 1.02 | locus YJL092W, strain hpr5, stronger effect = lower value 1 | locus YJL095W, strain BCK1 (second series), stronger effect = lower value 1.01 | locus YJL095W, strain BCK1, stronger effect = lower value 0.994 and 1.02 | locus YJL115W, strain asf1, stronger effect = lower value 1 | locus YJL129C, strain trk1, stronger effect = lower value 0.98 | locus YJL134W, strain LCB3, stronger effect = lower value 1 | locus YJL154C, strain vps35, stronger effect = lower value 1.01 | locus YJL164C, strain tpk1, stronger effect = lower value 1 | locus YJL166W, strain qcr8, stronger effect = lower value 1.01 | locus YJL168C, strain set2, stronger effect = lower value 1.02 | locus YJL187C, strain SWE1 (second series), stronger effect = lower value 1 | locus YJL187C, strain SWE1, stronger effect = lower value 1.02 | locus YJR043C, strain POL32, stronger effect = lower value 1 | locus YJR066W, strain TOR1, stronger effect = lower value 0.978
